Screening data: PubChem BioAssay, National Center for Advancing Translational Sciences (NCATS)
Cruzain Triton – inhibitors of Trypanosoma cruzi cruzain with detergent; P25779; purified cruzain, Z-FR-AMC fluorescence, 0.01% Triton; Potency, µM, without a hit: max response, negative = inhibition, actives largely listed as inhibitors; 200,000 tested, 0.43% active; AID 1478;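 further: plate controls were neutral wells for no effect and buffer without enzyme for full effect; nearly all actives have a fitted effect of over 40% in size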
Target sequence (P25779 123-467 limits assumed): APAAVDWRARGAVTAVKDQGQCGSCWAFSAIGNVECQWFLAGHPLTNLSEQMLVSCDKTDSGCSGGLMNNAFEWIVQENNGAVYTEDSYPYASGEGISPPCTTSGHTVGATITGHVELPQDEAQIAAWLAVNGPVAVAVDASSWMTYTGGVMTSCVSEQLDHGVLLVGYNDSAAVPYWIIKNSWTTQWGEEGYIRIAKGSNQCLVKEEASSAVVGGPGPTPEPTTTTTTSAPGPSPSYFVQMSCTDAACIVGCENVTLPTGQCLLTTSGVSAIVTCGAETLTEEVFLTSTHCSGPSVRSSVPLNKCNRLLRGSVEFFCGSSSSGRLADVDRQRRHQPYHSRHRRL
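Compounds were screened in titration against cruzain (1.5 nM) with 0.01% Triton X-100 to counter colloidal aggregation. Activity was the AMC fluorescence increase over 60 s after adding 2 uM Z-FR-AMC at pH 5.5.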
Cruzain inh noDet – inhibitors of Trypanosoma cruzi cruzain without detergent. purified cruzain, Z-FR-AMC fluorescence, no detergent. Potency, µM, without a hit: max response, negative = inhibition, usual class: inhibitors. 200,000 tested, 2.3% active. P25779. AID 1476;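 further: plate controls were enzyme without inhibitor for no effect and buffer without enzyme for full effect; nearly all actives have a fitted effect of over 40% in size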
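Purified cruzain at 1.5 nM, pre-incubated 15 min with compound at room temperature in 100 mM sodium acetate pH 5.5, 5 mM DTT, 0.00005% Triton X-100. Reaction started with 2 uM Z-FR-AMC; AMC fluorescence increase over 60 s gives rate.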
NS1 function inh – inhibitors of influenza NS1 protein function | Potency, µM (titrated, usually from 46.1 µM), without a hit: top-dose activity, positive = more growth | 270,000 tested, 0.4% active | AID 2326; calls by dose curve; further: actives are rising curves; nearly all actives have a fitted effect of over 50% in size
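Read-out: OD600 growth recovery of NS1-expressing budding yeast. Cells grown overnight at 30C in -URA glucose medium, washed, resuspended and diluted 1:100 in 2% galactose assay medium, pH 6.0. Same strain lacking NS1 served as positive control.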
Active calls of the source: *; ? = inconclusive; . = not tested or not shown. Only a selection was taken, and hits are over-represented in it overall. Unless noted, the call rests on the fitted dose curve; in most records, active means well fitted curve in the direction sought with a large enough effect; inconclusive means small, poorly fitted or top-dose-only effect, or another doubt; inactive means no such curve, though single readings can be large; an effect the other way counts as inactive or inconclusive. Potency means the concentration at half of the fitted maximal effect.

SMILES	Cruzain Triton	Cruzain inh noDet	NS1 function inh
Cc1cc2sc(C)[n+](CCCOS(=O)(=O)O)c2cc1C	0%	16%	-3%
Nc1nc2c(ncn2[C@@H]2O[C@H](CO)[C@@H](O)[C@@H]2O)c(=[SH+])[nH]1.O=[N+]([O-])c1ccc(O)[c]([Hg])c1	0%	-2%	-6%
O=C(O)CSc1ccc(N=C=S)cc1	2%	5%	0%
CCn1c(C(=O)N2CCCC(C(=O)N3CCN(c4cc(C)ccc4C)CC3)C2)cc2sccc21 (stereo not drawn)	-8%	?	.
ICCc1ccccc1	7%	?	.
CCn1c(CC2C(=O)N(C)c3ccccc32)nc2ccccc2c1=O (stereo not drawn)	-1%	-2%	.
CC(C)(C)c1ccc(CN2N=Nc3ccccc3S2(=O)=O)cc1	-12%	?	-5%
O=c1c(CCc2ccccc2)nc2cnc(N3CCNCC3)nc2n1Cc1ccc(F)cc1	5%	-4%	.
O=C(COC(=O)CNC(=O)C1CCCCC1)Nc1ccc(Cl)cn1	6.3µM*	6.3µM*	-10%
COc1cccc(CN2C(=O)c3ccccc3Sc3ccc(C(=O)NCCc4ccc(C)cc4)cc32)c1	-3%	?	.
CC(=O)[C@H](C(=N)C#N)C(=O)Nc1ccccc1	1%	8%	6%
COc1ccc(C2CC(c3ccccc3)=NN2C(=O)COC(=O)c2cnc(Cl)c(Cl)c2)cc1 (stereo not drawn)	-3%	5µM*	6%
Cc1ccc2c(c1C)NC(=O)CC2c1ccc(Cl)cc1Cl (stereo not drawn)	-7%	-6%	.
CCCN(CCC)S(=O)(=O)c1ccc(C(=O)Nc2nc3c(s2)CCc2ccccc2-3)cc1	1%	7.9µM*	-5%
Cc1ccccc1N1CCN(C2=NC(=O)/C(=C\c3cccs3)S2)CC1	-14%	?	-7%
CCCC(=O)Nc1nc(C)c(-c2csc(Nc3ccccc3C)n2)s1	2%	-27%	2%
CCCN(CCC)S(=O)(=O)c1ccc(C(=O)Nc2cc3oc4ccccc4c3cc2OC)cc1	-10%	16µM*	3%
CCC(=O)N1CCc2cc(S(=O)(=O)CCC(=O)Nc3ccc(Cl)c(C(F)(F)F)c3)ccc21	-2%	1%	.
O=C(Nc1ccc2c(c1)OCO2)c1ccc(N2CCCC2)c([N+](=O)[O-])c1	-10%	25µM*	13%
Cc1ccc(NC(=O)/C(=C/c2ccncc2)NC(=O)c2ccccc2)cc1	-4%	-8%	-9%
NCc1ccc(-c2nc3ccccc3o2)cc1	-2%	13µM*	-18%
CCN(CC)S(=O)(=O)c1cccc(C(=O)Nc2cc3oc4ccccc4c3cc2OC)c1	-5%	?	0%
COc1cccc(Cn2c(=O)n(-c3ccc(Br)cc3F)c(=O)c3sc4ccccc4c32)c1	-5%	13µM*	.
COc1cccc(C(=O)c2c(N)c(-c3nc(-c4ccccc4)cs3)c3ccccn23)c1	-2%	10µM*	.
Cc1nn(S(=O)(=O)c2ccc(C(C)C)cc2)c(C)c1S(=O)(=O)N1CCCCC1	0%	6%	.
SMILES	Cruzain Triton	Cruzain inh noDet	NS1 function inh
Cc1ccc(-n2c(C)cc(/C=c3/sc4nc5ccccc5n4c3=O)c2C)cc1	0%	10µM*	4%
CCOc1ccc(/C=C2\NC(=S)NC2=O)cc1	.	.	-6%
CCc1nn(C(C)C(=O)N2CCN(c3cccc(C(F)(F)F)c3)CC2)c(=O)c2cc3occc3n12 (stereo not drawn)	-8%	?	.
CCn1cnc2cc(NS(=O)(=O)c3ccc(C)cc3)ccc21	0%	20%	18%
COc1ccccc1[C@@H]1C(c2cccc(C)c2)=NN(c2ccc(Br)cc2)[C@H]1C(=O)N1CCOC1=O	-3%	10µM*	.
CCOc1ccccc1Nc1nc(-c2sc(NC(=O)c3cccc(Cl)c3)nc2C)cs1	0%	6.3µM*	-1%
O=c1c2ccccc2c2ccccc2c(=O)n1-c1cc2c3ccccc3ccc2c2ccccc12	-18%	-25%	?
CC(C)C[C@@H](CC(=O)N[C@@H](CCC(=O)O)CC(=O)O)NC(=O)[C@@H]1CCCC[C@H]1NC(=O)C[C@H](CCCN)NC(=O)C[C@H](CO)NC(=O)[C@@H]1CNCC[C@H]1N	4%	-4%	.
C=CCn1c(SCC(=O)Nc2cccc3ccccc23)nnc1-c1cnccn1	-9%	-12%	4%
CC(C)(C)CC(=O)N[C@@H](Cc1ccccc1)c1nc2ccccc2[nH]1	.	.	-6%
CC(=O)c1ccc(NC(=O)CSc2ccc3nc(-c4ccccc4)cn3n2)cc1	-5%	-6%	.
COC(=O)NC(C(=O)OC)(C(=O)OC)c1ccccc1	2%	3%	.
CS(=O)(=O)N1CCc2cc(C(=O)Nc3cccc(F)c3)ccc21	-3%	-7%	.
Cc1ccc2c(c1)C(=O)C1(O)CCN(c3ccccc3)C1=N2 (stereo not drawn)	-1%	3%	.
COc1ccc(-c2nc(NC(C)=O)sc2-c2ccc(OC)cc2)cc1	.	.	9%
Cc1ccc(-n2nc(C)c(C3C(C#N)=C(N)Oc4c3c(=O)oc3ccccc43)c2Cl)cc1 (stereo not drawn)	0%	20µM*	13%
O=c1[nH]c2[nH]c(=S)[nH]c(=S)c2[nH]1	2%	3%	6%
N#C/C(=C\Nc1ccc2c(c1)OCCO2)c1nc(-c2ccccc2)cs1	-3%	?	9%
Cc1ccc2oc(-c3cccc(NC(=S)NC(=O)/C=C/c4ccco4)c3)nc2c1	-7%	4µM*	?
N#C/C(=C\c1ccc(-c2ccc(F)cc2F)o1)c1nc2ccccc2[nH]1	-5%	13µM*	.
Cc1ccc(CCNC(=O)CCCn2c(=O)c3cccn3c3ccc(F)cc32)cc1	0%	11%	.
CC(=O)c1cccc(NC(=O)CN2C(=O)CCc3cc(S(=O)(=O)N4CCCCC4)ccc32)c1	1%	-2%	.
Cc1ccc(C2C(C#N)=C(N)Oc3n[nH]c(-c4cccs4)c32)cc1 (stereo not drawn)	-2%	32µM*	14%
O=C(Cc1cccc2ccccc12)Nc1nnc(-c2cccc([N+](=O)[O-])c2)s1	0%	25µM*	12%
CCC1=C2CC[C@H]3C(=O)N(c4ccccc4)C(=O)[C@H]3[C@H]2[C@@]2(C)C(=O)N(Cc3ccccc3)C(=O)N2C1=O	-4%	2%	.
SMILES	Cruzain Triton	Cruzain inh noDet	NS1 function inh
Cc1c(Cc2ccccc2)c(=O)oc2c(CN(C)C)c(O)c(Cl)cc12	20µM*	?	-11%
C/C(=N\NC(=O)c1cccc(S(=O)(=O)Nc2ccccc2Cl)c1)c1ccc(-n2ccnc2)cc1	-5%	20µM*	-10%
CCC1(C)Cc2ccccc2-c2c1c(=O)n(Cc1ccccc1)c1nnnn21 (stereo not drawn)	5%	?	7%
Cc1cc(C(=O)CSc2n[nH]c(-c3ccccc3F)n2)c(C)n1Cc1cccs1	-8%	16µM*	2%
CSCC[C@H](NC(=O)CC(C)(C)C)c1nc2ccccc2[nH]1	-1%	-6%	0%
CCc1nc2c(cnn2-c2ccc(Cl)cc2)c(=O)n1-c1ccc(OC)c(Cl)c1	-1%	4%	.
CCOc1ccccc1Nc1nc(-c2sc(NC(=O)c3ccccc3)nc2C)cs1	-4%	13µM*	?
